Records with an inconclusive call do not appear. Activity calls are given as the source filed them. Unless noted, calls follow the shape of the dose curve; as a rule, active = well fitted curve in either direction with a large enough effect (not every such curve was filed as active); inconclusive = small, poorly fitted or top-dose-only effect, or another doubt; inactive = flat fitted curve, though single readings scatter.
Experiments:
[1] = target: Mitogen-activated protein kinase 10 (Mus musculus) (UniProt Q61831); assay: JNK3 AlphaScreen Assay (AID 530);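 also: kinase came from lysate of stimulated human HepG2 cells; signal reports phosphorylation of biotinylated GST-cJun 1-79 at Ser73 with 10 µM ATP; series mostly up to about 57 µM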
Summary of the method: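 qHTS format: compounds tested as titrations against IL-1beta/TNF-alpha-activated HepG2 lysate JNK3 with biotin-GST-cJun substrate and 10 uM ATP at room temperature. Loss of anti-phospho-cJun AlphaScreen signal indicates inhibition.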

[2] = target: 3',5'-cyclic-AMP phosphodiesterase 4B (Homo sapiens) (UniProt Q07343); assay: qHTS Assay for Inhibitors of PDE-IV (AID 607; active = well fitted activation curve with a large enough effect in the main read-out, with a control signal flat, not every such curve was filed as active)
Chain of 3',5'-cyclic-AMP phosphodiesterase 4B (Homo sapiens) (Q07343 whole entry, looked up): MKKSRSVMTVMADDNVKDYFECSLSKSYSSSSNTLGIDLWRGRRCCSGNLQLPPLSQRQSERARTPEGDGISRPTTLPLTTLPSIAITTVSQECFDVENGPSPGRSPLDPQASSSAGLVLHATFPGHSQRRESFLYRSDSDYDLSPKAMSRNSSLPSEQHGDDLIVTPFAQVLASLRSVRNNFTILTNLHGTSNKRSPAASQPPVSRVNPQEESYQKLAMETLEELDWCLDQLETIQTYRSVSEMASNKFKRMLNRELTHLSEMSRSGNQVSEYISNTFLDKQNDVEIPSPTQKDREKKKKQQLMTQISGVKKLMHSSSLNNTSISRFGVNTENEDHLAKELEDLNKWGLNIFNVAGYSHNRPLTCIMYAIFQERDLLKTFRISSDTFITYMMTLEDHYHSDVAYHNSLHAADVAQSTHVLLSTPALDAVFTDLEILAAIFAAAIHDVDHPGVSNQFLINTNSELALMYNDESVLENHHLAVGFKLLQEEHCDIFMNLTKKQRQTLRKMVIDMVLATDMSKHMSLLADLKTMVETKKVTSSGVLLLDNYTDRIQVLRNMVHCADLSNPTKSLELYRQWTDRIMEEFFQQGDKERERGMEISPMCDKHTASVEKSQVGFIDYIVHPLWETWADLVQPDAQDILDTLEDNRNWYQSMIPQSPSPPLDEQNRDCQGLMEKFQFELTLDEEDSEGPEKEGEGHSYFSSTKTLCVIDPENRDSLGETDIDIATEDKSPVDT
Summary of the method: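 Cell-based read-out of cAMP via a modified cyclic nucleotide-gated channel and membrane potential dye (535/590 nm) in HEK293 cells expressing PDE4 endogenously. Compounds tested up to 22.9 uM final; 100 uM RO 20-1724 reference.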

Structure (SMILES) | outcome [1] | outcome [2]
COC(=O)[C@@]1(Cc2ccc(F)cc2)[C@H]2c3cc(C(=O)N(C)C)n(Cc4ccc(OC(F)(F)F)cc4)c3C[C@H]2CN1C(=O)c1ccccc1 | inactive | inactive
COC(=O)[C@@]1(Cc2ccc(OC)cc2)[C@H]2c3cc(C(=O)N(C)C)n(CCc4c[nH]c5ccc(O)cc45)c3C[C@H]2CN1C(=O)c1ccccc1 | inactive | inactive
COC(=O)[C@H]1C[C@@H]1[C@H](NC(C)=O)c1ccccc1 | inactive | inactive
COC(=O)[C@@]1(Cc2ccccc2)[C@H]2c3cc(C(=O)N4CCCC4)n(CCSCCO)c3C[C@H]2CN1C(=O)c1ccccc1 | inactive | inactive
Nc1ccccc1C#CCCCCO | inactive | inactive
C[C@@H](C(=O)Nc1ccc2ccccc2c1)[C@@H]1C[C@@]1(C)[C@@H](NS(=O)(=O)c1ccccc1)c1ccccc1 | inactive | inactive
COC(=O)[C@@]1(Cc2ccccc2)[C@H]2c3cc(C(=O)N(C)C)n(Cc4ccc(S(C)(=O)=O)cc4)c3C[C@H]2CN1C(=O)c1ccccc1 | inactive | inactive
Cc1ccc(CNC(=O)[C@@H]2C[C@H]2[C@@H](NP(=O)(c2ccccc2)c2ccccc2)c2ccccc2)o1 | inactive | inactive
COC(=O)[C@@]1(Cc2ccccc2)[C@H]2c3cc(C(=O)N4CCCC4)n(Cc4ccccc4)c3C[C@H]2CN1C(=O)c1ccccc1 | inactive | inactive
COC(=O)[C@@]1(Cc2ccc(OC)cc2)[C@H]2c3cc(C(=O)N4CCCC4)n(CCc4ccc(O)c(O)c4)c3C[C@H]2CN1C(=O)c1ccccc1 | inactive | inactive
COC(=O)[C@H]1C[C@@H]1[C@H](N)c1ccccc1 | inactive | inactive
COC(=O)[C@@]1(Cc2ccc(OC)cc2)[C@H]2c3cc(C(=O)N(C)C)n(Cc4ccc(O)c(OC)c4)c3C[C@H]2CN1C(=O)c1ccccc1 | inactive | inactive
C[C@@H](C(=O)NCC1CC1)[C@@H]1C[C@@]1(C)[C@@H](NC(=O)OCc1ccccc1)c1ccccc1 | inactive | inactive
COC(=O)[C@@]1(Cc2ccc(F)cc2)[C@H]2c3cc(C(=O)N(C)C)n(CCc4ccccn4)c3C[C@H]2CN1C(=O)c1ccccc1 | inactive | inactive
CC(C)=C1C(=O)C(c2ccccc2)=C2CN3C(=O)N(CCc4ccccc4)C(=O)[C@]3(Cc3ccc(C(F)(F)F)cc3)[C@H]21 | inactive | inactive
CCc1c2c(nc3ccc(OC)cc13)OC(C)C2 (stereo not drawn) | inactive | inactive
CS(=O)(=O)c1ccc(CNC(=O)[C@@H]2C[C@H]2[C@@H](NP(=O)(c2ccccc2)c2ccccc2)c2ccccc2)cc1 | inactive | inactive
C[C@@]1(C(NS(=O)(=O)c2cccc3cccnc23)c2ccc(-c3ccccc3)cc2)C[C@H]1C1CCCCC1 (stereo partly drawn) | inactive | inactive
C[C@@H](C(=O)Nc1ccc2ccccc2c1)[C@H]1C[C@]1(C)[C@H](NS(=O)(=O)c1ccccc1)c1ccccc1 | inactive | inactive
C/C(=C\C1CCCCC1)C(NC(=O)c1cccnc1)c1ccc(-c2ccccc2)cc1 (stereo not drawn) | inactive | inactive
COC(=O)[C@@]1(Cc2ccc(F)cc2)[C@H]2c3cc(C(=O)N(C)C)n(CCc4ccc(OC)c(Br)c4)c3C[C@H]2CN1C(=O)c1ccccc1 | inactive | inactive
COC(=O)[C@@]1(Cc2ccc(OC)cc2)[C@H]2c3cc(C(=O)N(C)C)n(Cc4nc5ccccc5[nH]4)c3C[C@H]2CN1C(=O)c1ccccc1 | inactive | inactive
CCc1c2c(nc3ccccc13)OC(C)C2 (stereo not drawn) | inactive | inactive
O=C(NCC1CC1)[C@H]1C[C@@H]1[C@H](NP(=O)(c1ccccc1)c1ccccc1)c1ccccc1 | inactive | inactive
Cc1cc(C(=O)N[C@H](c2ccccc2)[C@@]2(C)C[C@@H]2[C@@H](C)C(=O)Nc2ccc3ccccc3c2)no1 | inactive | inactive
C[C@@H](C(=O)Nc1ccc2ccccc2c1)[C@H]1C[C@]1(C)[C@H](NC(=O)c1cccnc1)c1ccccc1 | inactive | inactive
CC(C)c1ccc2c([Si](C)(C)C)c3c(nc2c1)-c1cccc(=O)n1C3 | inactive | inactive
COC(=O)[C@@]1(Cc2ccc(OC)cc2)[C@H]2c3cc(C(=O)N4CCCC4)n(Cc4ccc(C)c(F)c4F)c3C[C@H]2CN1C(=O)c1ccccc1 | inactive | inactive
COC(=O)[C@@]1(Cc2ccc(F)cc2)[C@H]2c3cc(C(=O)N(C)C)n(CCN4CCOCC4)c3C[C@H]2CN1C(=O)c1ccccc1 | inactive | inactive

Source: PubChem BioAssay (NCATS)
